This is a sample that favours compounds with a hit; in the whole collection about 10% have one here.
HCT116 PTEN-null: growth suppression of PTEN-null HCT116, primary screen, cell-based, CellTiter-Glo | actives 1.2% (n = 140,000) | AID 827, 2007 | viability, % at 10 µM | HCT116 PTEN-null viability, 60 h; hits give low values;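 active = viability at or below a set limit, 4 SD under the median of all tested compounds, cut at about 3.7% in these data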;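 note: PTEN knockout HCT116 line with beta catenin targeted HCT116 as companion control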
ROMK primary: ROMK potassium channel modulators, primary screen, cell-based, thallium flux, MLSMR library | Tet-inducible ROMK, thallium flux fluorescence; actives lie on both sides | ATP-sensitive inward rectifier potassium channel 1 (Homo sapiens), P48048 | actives 2% (n = 130,000) | AID 1918, 2009 | B-score at 10 µM;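 active = signal ratio slope over the read window, or its plate-corrected B-score, at least 3 SD from the plate mean, either direction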;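 note: B-score of the F/F0 ratio slope over 7 to 12 s after thallium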
p97 ATPase inh: inhibitors of human p97 ATPase, primary screen, biochemical; actives 0.42% (n = 220,000); recombinant p97 ATPase, Kinase-Glo ATP luminescence, 3 h; inhibition, % at 8 µM; in the data active = inhibition above about 15%
Lmaj promast: Leishmania major promastigote growth inhibition, primary screen; inhibition, % at 10 µM; actives 9% (n = 200,000); Leishmania major promastigotes, resazurin fluorescence viability; in the data active = inhibition above about 50%;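 note: promastigotes grown with compound for 44 hours at 28 °C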
Insulin prom inh: inhibitors of insulin promoter-driven GFP, primary screen, imaging, TRM-6 cells (human fetal islet line), eGFP reporter, cell count; reporter expression induced with tamoxifen; inhibition, % at 2 µM; actives 0.9% (n = 130,000); AID 1273, 2008;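 active = inhibition above the mean plus 3 SD, with well images judged a real hit on visual review, cut at about 60% in these data, passing the limit was not always enough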
HCT116 bCat-KO: primary screen for growth suppressors in beta-catenin knockout HCT116 cells (colon tumor, human) | HCT116 beta-catenin knockout viability, CellTiter-Glo, 60 h; hits give low values | viability, % at 10 µM | actives 1.5% (n = 140,000);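 active = viability at or under a set limit, the compound median less 4 SD, cut at about 6% in these data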
ROMK hit retest: ROMK channel modulator hit retest, confirmation, cell-based, thallium flux, duplicate, resupplied hits; shares compounds with ROMK primary; fluorescence ratio; hits give low values; normalized thallium flux (F/F0 slope) at 10 µM; actives 54% (n = 3,000);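 active = Flux at 10 µM at least 3 SD below or above vehicle control mean in one or both replicates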
A number is an active result.

O=C(CC(c1ccccc1)c1ccccc1O)NCc1ccco1 (centres undefined) was read as HCT116 PTEN-null inactive, p97 ATPase inh inactive, Lmaj promast inactive, Insulin prom inh inactive and HCT116 bCat-KO inactive.
For O=C(Nc1cccc(S(=O)(=O)c2cccc(NC(=O)C3CC3)c2)c1)C1CC1 the results were HCT116 PTEN-null inactive, ROMK primary inactive, p97 ATPase inh inactive, Lmaj promast 99, Insulin prom inh inactive, HCT116 bCat-KO inactive and ROMK hit retest inactive.
O=C(CN(C(=O)CNC(=O)c1ccco1)c1ccc(Cl)c(Cl)c1)NC1CCCCC1 was read as HCT116 PTEN-null inactive, p97 ATPase inh inactive, Lmaj promast inactive, Insulin prom inh inactive and HCT116 bCat-KO inactive.
`CCn1c(SCC(=O)Nc2nc3ccc(OC)cc3s2)nc2c1c(=O)n(C)c(=O)n2C` gave HCT116 PTEN-null inactive, p97 ATPase inh inactive, Lmaj promast inactive, Insulin prom inh inactive, HCT116 bCat-KO inactive and ROMK hit retest inconclusive.
For COc1ccc(NC(=O)CC23CC4CC(C2)CC(n2nnc(C)n2)(C4)C3)cc1 the results were ROMK primary inactive, p97 ATPase inh inactive, Lmaj promast inactive and Insulin prom inh inactive.
`CCCCNC(=O)c1cccc2c(=O)c(C)c(-c3ccccc3)oc12` gave HCT116 PTEN-null inactive, p97 ATPase inh inactive, Lmaj promast inactive and HCT116 bCat-KO inactive.
O=C(CN1C(=O)CCC1=O)c1ccc(-c2ccccc2)cc1 was read as HCT116 PTEN-null inactive, ROMK primary inactive, p97 ATPase inh inactive, Lmaj promast inactive and HCT116 bCat-KO inactive.
Screening O=C1C(Br)=Cc2cccc3cccc1c23 returned p97 ATPase inh inactive and ROMK hit retest 0.0485.
C=CCc1cc(C)ccc1OCCOCCC(C(=O)OCC)C(=O)OCC was read as HCT116 PTEN-null inactive, ROMK primary inactive, p97 ATPase inh inactive, Lmaj promast inactive, Insulin prom inh inactive and HCT116 bCat-KO inactive.
`N#CCc1c(C#N)c(N)nc(N2CCN(Cc3ccc4c(c3)OCO4)CC2)c1C#N` gave HCT116 PTEN-null inactive, ROMK primary -5.6, p97 ATPase inh inactive, Lmaj promast inactive, Insulin prom inh inactive, HCT116 bCat-KO inactive and ROMK hit retest 0.048.
O=C(NC1CCCCC1)C(c1ccc2ncccc2c1)N(Cc1ccccc1)C(=O)c1cccs1 (centres undefined) was read as HCT116 PTEN-null inactive, p97 ATPase inh inactive, Lmaj promast inactive, Insulin prom inh inactive and HCT116 bCat-KO inactive.
For O=C(O)c1ccc2c(=O)n3c(nc2c1)/C(=C/c1cccc(Cl)c1Cl)CCCC3 the results were HCT116 PTEN-null inactive, ROMK primary inactive, p97 ATPase inh inactive, Lmaj promast inactive, Insulin prom inh inactive and HCT116 bCat-KO inactive.
For C/C(N)=C(/C#N)C(=O)CSc1nnnn1-c1ccc(C)cc1 the results were HCT116 PTEN-null inactive, p97 ATPase inh inactive, Lmaj promast inactive and HCT116 bCat-KO inactive.
For Cc1ccc2ncnc(NCCCN3CCOCC3)c2c1 the results were HCT116 PTEN-null inactive, ROMK primary inactive, p97 ATPase inh inactive, Lmaj promast inactive, Insulin prom inh inactive and HCT116 bCat-KO inactive.
`COC(=O)c1ccc(NC(=O)CCOc2ccccc2)cc1` gave ROMK primary inactive, p97 ATPase inh inactive, Lmaj promast inactive and Insulin prom inh inactive.
CCOC(=O)CCNC(=O)c1ccccc1Br was read as HCT116 PTEN-null inactive, p97 ATPase inh inactive, Lmaj promast inactive, Insulin prom inh inactive, HCT116 bCat-KO inactive and ROMK hit retest inactive.
NNC(=O)COc1ccc(-c2n[nH]c(C(F)(F)F)c2-c2ccc(Br)cc2)c(O)c1 was read as HCT116 PTEN-null inactive, p97 ATPase inh inactive, Lmaj promast inactive, Insulin prom inh inactive and HCT116 bCat-KO inactive.
Screening CC1(C)C2CC=C(/C=N/NC(=S)Nc3cccnc3)C1C2 (centres undefined) returned ROMK primary -3.1, p97 ATPase inh inactive, Lmaj promast 97.4 and ROMK hit retest inactive.
Screening COc1ccccc1N1CCN(CCCOc2ccc(F)cc2)CC1 returned HCT116 PTEN-null inactive, ROMK primary inactive, p97 ATPase inh inactive, Lmaj promast inactive, Insulin prom inh inactive and HCT116 bCat-KO inactive.
Screening C/C(=N\NC(=O)c1ccccc1F)c1ccc2c(c1)Nc1ccccc1S2 returned HCT116 PTEN-null inactive, p97 ATPase inh inactive, Lmaj promast inactive, HCT116 bCat-KO inactive and ROMK hit retest inactive.
`Cc1ccc(O)c(C(=O)c2cnn(C(=O)Cc3csc(C)n3)c2)c1` gave HCT116 PTEN-null inactive, ROMK primary -6.7, p97 ATPase inh inactive, Lmaj promast inactive, Insulin prom inh inactive, HCT116 bCat-KO inactive and ROMK hit retest inactive.
O=C1C2C(c3cccc(/C=C/c4ccccc4)c3)CC=CC2C(c2ccc(C(F)(F)F)cc2)N1Cc1ccccc1 (centres undefined) was read as ROMK hit retest inactive.
Screening CNc1ccccc1C(=O)OC returned ROMK hit retest inactive.
For CCN(CC)S(=O)(=O)c1ccc(N2CCOCC2)c(NC(=O)C23CC4CC(CC(Cl)(C4)C2)C3)c1 the results were HCT116 PTEN-null inactive, ROMK primary -3.47, p97 ATPase inh inactive, Lmaj promast 55.7, Insulin prom inh inactive, HCT116 bCat-KO inactive and ROMK hit retest 0.0608.
For Cc1ccc(C(=O)OCC(=O)Nc2ccccc2)cc1NC(=O)c1ccco1 the results were HCT116 PTEN-null inactive, ROMK primary -5.38, p97 ATPase inh inactive, Lmaj promast inactive, Insulin prom inh inactive, HCT116 bCat-KO inactive and ROMK hit retest inactive.
N#C/C(=C\c1ccccc1)C(=O)Nc1cc(S(=O)(=O)N2CCOCC2)ccc1N1CCCC1 was read as HCT116 PTEN-null inactive, p97 ATPase inh inactive, Lmaj promast inactive, HCT116 bCat-KO inactive and ROMK hit retest 0.0563.
Screening CCOC(=O)c1sc(NC(=O)CSc2n[nH]c(-c3ccccc3)n2)c(C#N)c1C returned HCT116 PTEN-null inactive, p97 ATPase inh inactive, Lmaj promast inactive, HCT116 bCat-KO inactive and ROMK hit retest 0.0586.
O=C(Nc1cccnc1)c1ccc(Cl)c(S(=O)(=O)N2CCc3ccccc32)c1 was read as ROMK primary -3.79, p97 ATPase inh inactive, Lmaj promast 59.1, Insulin prom inh inactive and ROMK hit retest 0.0664.
`COc1cc(CNc2ccc(C)c(C)c2)cc(OC)c1OC` gave HCT116 PTEN-null inactive, ROMK primary 3.38, p97 ATPase inh inactive, Lmaj promast inactive, Insulin prom inh inactive, HCT116 bCat-KO inactive and ROMK hit retest inactive.
For Nc1nonc1C(=O)NCCNCc1cc(Br)ccc1OCc1ccccc1F the results were HCT116 PTEN-null inactive, ROMK primary -4.2, p97 ATPase inh inactive, Lmaj promast 66, Insulin prom inh inactive, HCT116 bCat-KO inactive and ROMK hit retest 0.049.
For Cc1cccc(C(C)C)c1-n1nnnc1-c1ccccc1 the results were HCT116 PTEN-null inactive, ROMK primary inactive, p97 ATPase inh inactive, Lmaj promast inactive and HCT116 bCat-KO inactive.
CCn1c(SCC(=O)N2CCCc3ccccc32)nc2c1c(=O)n(C)c(=O)n2C was read as HCT116 PTEN-null inactive, p97 ATPase inh inactive, Lmaj promast inactive, Insulin prom inh inactive and HCT116 bCat-KO inactive.
